What all share (experiment): DAPPL (digital affinity profiling via proximity ligation, sequencing); 10 mM Tris-HCl pH 7.5, 50 mM NaCl, 1 mM DTT, 4% glycerol, room temperature, 30 min; GST-TFs on glutathione beads, 16-mer random dsDNA library, 0.1% formaldehyde crosslink after washing; high values mean tight binding
Assay [1] concerns the target T1, FLI1 (Homo sapiens, UniProt Q01543 1-452).
T1 sequence: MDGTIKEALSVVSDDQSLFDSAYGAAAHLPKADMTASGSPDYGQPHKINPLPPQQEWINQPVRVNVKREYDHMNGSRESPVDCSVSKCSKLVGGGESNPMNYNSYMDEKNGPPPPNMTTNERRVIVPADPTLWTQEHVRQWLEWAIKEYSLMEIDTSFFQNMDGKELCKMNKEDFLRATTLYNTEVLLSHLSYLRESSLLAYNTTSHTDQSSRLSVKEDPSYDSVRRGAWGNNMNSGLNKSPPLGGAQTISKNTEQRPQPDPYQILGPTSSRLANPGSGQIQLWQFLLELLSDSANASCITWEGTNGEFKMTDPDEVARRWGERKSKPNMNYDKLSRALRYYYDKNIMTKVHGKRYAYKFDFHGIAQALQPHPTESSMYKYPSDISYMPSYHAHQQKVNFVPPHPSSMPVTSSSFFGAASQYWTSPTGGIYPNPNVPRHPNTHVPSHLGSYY
Conditions: protein: recombinant; tags: N-terminal GST; dsDNA, one strand shown. The procedure, abridged:
(§1)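 Yeast served to express human transcription factors as GST fusions, which were then captured on glutathione beads and labelled with DNA barcodes. Pooled with a tag-only sample, they were incubated with 200 nmole of a 16-mer random double-stranded DNA library for 30 min at room temperature in Tris/NaCl/DTT/glycerol buffer, washed, crosslinked with 0.1% formaldehyde, ligated by proximity, amplified by PCR and sequenced. Dividing each hexamer's read frequency for a factor by its frequency for the tag-only sample gives the binding signal.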

Assay [2] has as its target T2, ELK1 (Homo sapiens, UniProt P19419 1-428).
T2 sequence: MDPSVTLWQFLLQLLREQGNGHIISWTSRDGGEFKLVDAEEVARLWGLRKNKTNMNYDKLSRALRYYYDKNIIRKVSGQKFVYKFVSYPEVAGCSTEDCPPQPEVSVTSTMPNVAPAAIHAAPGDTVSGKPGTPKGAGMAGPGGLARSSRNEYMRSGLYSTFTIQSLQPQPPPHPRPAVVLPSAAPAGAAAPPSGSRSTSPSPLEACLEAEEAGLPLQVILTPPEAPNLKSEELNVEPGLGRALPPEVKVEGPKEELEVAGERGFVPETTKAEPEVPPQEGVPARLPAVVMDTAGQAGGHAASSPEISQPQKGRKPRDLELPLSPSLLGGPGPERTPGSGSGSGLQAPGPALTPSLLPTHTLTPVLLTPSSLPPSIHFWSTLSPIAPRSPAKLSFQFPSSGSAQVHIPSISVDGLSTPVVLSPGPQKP
The note with it: protein: recombinant; tags: N-terminal GST; dsDNA, one strand shown. The procedure, abridged: as §1

Assay [3] deals with ELF1 (Homo sapiens, UniProt P32519 1-619). The note with it: protein: recombinant; tags: N-terminal GST; dsDNA, one strand shown. The procedure, abridged: as §1
Assay [4] has as its target T3, EHF (Homo sapiens, UniProt Q9NZC4 1-300).
T3 sequence: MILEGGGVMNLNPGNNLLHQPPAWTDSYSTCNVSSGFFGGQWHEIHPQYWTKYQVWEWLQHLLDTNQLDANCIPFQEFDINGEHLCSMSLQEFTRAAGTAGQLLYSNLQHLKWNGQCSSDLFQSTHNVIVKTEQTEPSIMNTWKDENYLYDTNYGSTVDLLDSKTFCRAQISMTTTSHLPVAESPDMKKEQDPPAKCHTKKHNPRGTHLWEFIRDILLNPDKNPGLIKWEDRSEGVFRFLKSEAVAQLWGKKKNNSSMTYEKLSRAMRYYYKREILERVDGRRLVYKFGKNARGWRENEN
The note with it: protein: recombinant; tags: N-terminal GST; dsDNA, one strand shown. In a few lines: as §1

Assay [5] has as its target T4, ELK3 (Homo sapiens, UniProt P41970 1-407).
T4 sequence: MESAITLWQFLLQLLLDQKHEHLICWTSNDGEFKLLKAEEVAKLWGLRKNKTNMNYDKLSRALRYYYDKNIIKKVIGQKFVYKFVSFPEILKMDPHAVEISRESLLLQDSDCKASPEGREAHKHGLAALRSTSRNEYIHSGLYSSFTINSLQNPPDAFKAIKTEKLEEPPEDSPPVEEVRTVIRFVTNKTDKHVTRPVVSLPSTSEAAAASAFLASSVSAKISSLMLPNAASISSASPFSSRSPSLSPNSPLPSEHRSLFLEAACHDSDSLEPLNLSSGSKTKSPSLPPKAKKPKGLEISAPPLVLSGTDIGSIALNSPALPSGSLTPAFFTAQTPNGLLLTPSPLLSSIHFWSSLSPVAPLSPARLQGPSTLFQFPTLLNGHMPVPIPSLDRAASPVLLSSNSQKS
The note with it: protein: recombinant; tags: N-terminal GST; dsDNA, one strand shown. The procedure, abridged:
as §1

Assay [6] concerns the target T5, FEV (Homo sapiens, UniProt Q99581 1-238).
T5 sequence: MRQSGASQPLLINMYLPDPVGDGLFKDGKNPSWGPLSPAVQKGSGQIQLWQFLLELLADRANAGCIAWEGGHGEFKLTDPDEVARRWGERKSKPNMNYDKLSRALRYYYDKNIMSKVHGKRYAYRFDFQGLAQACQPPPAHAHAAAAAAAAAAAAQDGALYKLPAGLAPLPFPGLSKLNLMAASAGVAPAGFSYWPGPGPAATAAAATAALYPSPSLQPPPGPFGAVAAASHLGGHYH
Conditions: protein: recombinant; tags: N-terminal GST; dsDNA, one strand shown. In a few lines: as §1

Assay [7] has as its target ETV5 (Homo sapiens, UniProt P41161 1-510). The note with it: protein: recombinant; tags: N-terminal GST; dsDNA, one strand shown. The procedure, abridged:
as §1

Assay [8] has as its target HSF1 (Homo sapiens, UniProt Q00613 1-529). The note with it: protein: recombinant; tags: N-terminal GST; chain copies: 3; dsDNA, one strand shown. In a few lines:
as §1

Assay [9] concerns the target T6, SPIC (Homo sapiens, UniProt Q8N5J4 1-248).
T6 sequence: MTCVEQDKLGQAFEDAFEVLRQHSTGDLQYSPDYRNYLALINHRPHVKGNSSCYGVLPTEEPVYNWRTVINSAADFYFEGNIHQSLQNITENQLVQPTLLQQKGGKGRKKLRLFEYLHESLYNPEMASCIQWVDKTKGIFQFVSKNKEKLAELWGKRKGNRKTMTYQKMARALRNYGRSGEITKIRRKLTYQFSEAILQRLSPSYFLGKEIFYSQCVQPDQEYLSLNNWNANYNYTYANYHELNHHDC
The note with it: protein: recombinant; tags: N-terminal GST; dsDNA, one strand shown. The procedure, abridged: as §1

Assay [10] addresses ELF4 (Homo sapiens, UniProt Q99607 1-663). The note with it: protein: recombinant; tags: N-terminal GST; dsDNA, one strand shown. In a few lines:
as §1

The target in assay [11] is T7, ELK4 (Homo sapiens, UniProt P28324-2 1-405).
T7 sequence: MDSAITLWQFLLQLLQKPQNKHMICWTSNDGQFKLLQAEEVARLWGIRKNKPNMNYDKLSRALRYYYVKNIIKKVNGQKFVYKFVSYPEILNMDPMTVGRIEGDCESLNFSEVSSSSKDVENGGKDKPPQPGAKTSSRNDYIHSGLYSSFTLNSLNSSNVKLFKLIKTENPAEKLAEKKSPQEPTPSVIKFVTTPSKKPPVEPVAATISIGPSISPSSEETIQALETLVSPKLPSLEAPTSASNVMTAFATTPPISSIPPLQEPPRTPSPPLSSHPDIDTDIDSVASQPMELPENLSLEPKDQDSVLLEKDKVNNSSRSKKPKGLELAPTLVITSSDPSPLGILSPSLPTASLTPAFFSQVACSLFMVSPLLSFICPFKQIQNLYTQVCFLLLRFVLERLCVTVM
The note with it: protein: recombinant; tags: N-terminal GST; dsDNA, one strand shown. In a few lines: as §1

For assay [12], the target named is T8, ETV2 (Homo sapiens, UniProt O00321 1-342).
T8 sequence: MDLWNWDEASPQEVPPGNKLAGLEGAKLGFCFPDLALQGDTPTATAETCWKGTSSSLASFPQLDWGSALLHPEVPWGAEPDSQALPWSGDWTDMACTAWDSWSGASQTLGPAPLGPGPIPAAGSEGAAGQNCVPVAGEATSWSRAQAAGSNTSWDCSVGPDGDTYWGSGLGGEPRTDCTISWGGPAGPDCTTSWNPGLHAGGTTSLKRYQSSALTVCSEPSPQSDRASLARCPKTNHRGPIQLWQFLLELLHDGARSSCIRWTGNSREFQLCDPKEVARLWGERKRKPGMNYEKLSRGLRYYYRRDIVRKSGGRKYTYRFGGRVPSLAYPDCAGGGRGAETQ
The note with it: protein: recombinant; tags: N-terminal GST; dsDNA, one strand shown. In a few lines: as §1

The target in assay [13] is CRX (Homo sapiens, UniProt O43186 1-299). The note with it: protein: recombinant; tags: N-terminal GST; dsDNA, one strand shown. The procedure, abridged:
as §1

Assay [14] concerns the target ETV1 (Homo sapiens, UniProt P50549 1-477). Conditions: protein: recombinant; tags: N-terminal GST; dsDNA, one strand shown. In a few lines: as §1

The values that follow come from PMC7862700, “An all-to-all approach to the identification of sequence-specific readers for epigenetic DNA modifications on cytosine”.

Chain of CRX (O43186 whole entry): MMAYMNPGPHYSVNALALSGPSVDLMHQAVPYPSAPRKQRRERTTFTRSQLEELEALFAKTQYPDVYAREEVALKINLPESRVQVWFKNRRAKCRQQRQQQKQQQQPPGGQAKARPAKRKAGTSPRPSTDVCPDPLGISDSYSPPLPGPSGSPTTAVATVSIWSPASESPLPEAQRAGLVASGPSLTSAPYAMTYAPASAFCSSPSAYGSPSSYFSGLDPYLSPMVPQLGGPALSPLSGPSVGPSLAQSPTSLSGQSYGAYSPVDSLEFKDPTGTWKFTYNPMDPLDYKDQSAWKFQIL
Chain of ELF4 (Q99607 whole entry): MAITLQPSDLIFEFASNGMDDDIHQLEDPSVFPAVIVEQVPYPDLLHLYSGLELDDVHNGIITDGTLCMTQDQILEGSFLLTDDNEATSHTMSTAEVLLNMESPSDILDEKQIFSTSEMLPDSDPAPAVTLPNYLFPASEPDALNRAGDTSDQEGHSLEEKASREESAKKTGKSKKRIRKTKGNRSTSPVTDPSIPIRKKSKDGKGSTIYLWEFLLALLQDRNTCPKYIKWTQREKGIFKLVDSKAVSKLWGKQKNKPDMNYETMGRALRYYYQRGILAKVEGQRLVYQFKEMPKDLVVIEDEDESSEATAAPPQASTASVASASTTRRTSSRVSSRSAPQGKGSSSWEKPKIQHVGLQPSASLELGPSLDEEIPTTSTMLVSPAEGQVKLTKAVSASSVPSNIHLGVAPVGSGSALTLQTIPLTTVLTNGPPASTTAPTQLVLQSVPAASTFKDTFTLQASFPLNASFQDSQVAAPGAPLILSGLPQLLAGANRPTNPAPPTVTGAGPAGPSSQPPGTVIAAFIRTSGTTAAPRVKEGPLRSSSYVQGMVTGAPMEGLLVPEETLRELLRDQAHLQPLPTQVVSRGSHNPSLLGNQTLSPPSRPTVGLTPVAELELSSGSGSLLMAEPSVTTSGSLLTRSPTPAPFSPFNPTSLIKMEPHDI
Chain of HSF1 (Q00613 whole entry): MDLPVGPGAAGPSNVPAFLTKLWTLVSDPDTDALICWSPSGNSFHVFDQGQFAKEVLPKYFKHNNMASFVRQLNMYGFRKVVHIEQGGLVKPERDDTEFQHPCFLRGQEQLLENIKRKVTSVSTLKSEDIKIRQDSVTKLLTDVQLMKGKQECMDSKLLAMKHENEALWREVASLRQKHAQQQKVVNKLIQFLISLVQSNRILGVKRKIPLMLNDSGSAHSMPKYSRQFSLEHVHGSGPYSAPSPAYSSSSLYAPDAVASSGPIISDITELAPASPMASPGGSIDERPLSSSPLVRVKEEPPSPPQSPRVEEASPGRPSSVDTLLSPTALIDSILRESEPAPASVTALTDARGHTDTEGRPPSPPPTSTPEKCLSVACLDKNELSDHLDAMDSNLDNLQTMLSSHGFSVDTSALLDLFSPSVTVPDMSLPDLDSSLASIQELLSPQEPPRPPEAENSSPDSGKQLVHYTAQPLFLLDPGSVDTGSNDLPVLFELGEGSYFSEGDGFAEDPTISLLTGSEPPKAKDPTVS
Chain of ETV1 (P50549 whole entry): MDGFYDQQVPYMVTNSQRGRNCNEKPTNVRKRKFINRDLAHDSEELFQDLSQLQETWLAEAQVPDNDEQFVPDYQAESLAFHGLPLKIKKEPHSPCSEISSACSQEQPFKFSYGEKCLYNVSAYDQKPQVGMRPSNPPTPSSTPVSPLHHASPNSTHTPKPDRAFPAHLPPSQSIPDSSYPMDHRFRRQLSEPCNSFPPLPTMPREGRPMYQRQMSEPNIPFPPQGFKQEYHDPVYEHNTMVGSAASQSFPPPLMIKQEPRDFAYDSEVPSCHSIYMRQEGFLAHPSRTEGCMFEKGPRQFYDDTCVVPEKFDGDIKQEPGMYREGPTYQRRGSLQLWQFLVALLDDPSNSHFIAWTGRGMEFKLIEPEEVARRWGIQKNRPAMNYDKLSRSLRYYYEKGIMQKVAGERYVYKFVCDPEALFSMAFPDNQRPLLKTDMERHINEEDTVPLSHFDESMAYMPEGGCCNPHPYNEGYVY
Chain of ELF1 (P32519 whole entry): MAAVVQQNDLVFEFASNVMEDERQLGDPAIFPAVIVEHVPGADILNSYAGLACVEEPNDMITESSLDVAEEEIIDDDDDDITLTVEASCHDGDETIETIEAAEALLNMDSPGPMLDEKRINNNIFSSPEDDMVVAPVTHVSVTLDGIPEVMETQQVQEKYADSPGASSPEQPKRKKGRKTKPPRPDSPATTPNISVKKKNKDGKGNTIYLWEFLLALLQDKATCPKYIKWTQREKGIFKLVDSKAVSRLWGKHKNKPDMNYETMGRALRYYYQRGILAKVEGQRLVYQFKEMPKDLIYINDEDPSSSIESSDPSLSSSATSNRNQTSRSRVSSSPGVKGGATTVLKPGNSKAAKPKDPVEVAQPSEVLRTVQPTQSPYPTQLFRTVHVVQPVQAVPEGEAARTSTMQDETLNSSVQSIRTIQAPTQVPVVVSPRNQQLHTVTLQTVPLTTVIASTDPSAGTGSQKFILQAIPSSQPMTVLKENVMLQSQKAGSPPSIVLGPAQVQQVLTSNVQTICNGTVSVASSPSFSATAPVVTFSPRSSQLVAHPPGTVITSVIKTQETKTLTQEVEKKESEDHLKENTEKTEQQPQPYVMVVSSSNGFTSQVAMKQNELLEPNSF
Chain of ETV5 (P41161 whole entry): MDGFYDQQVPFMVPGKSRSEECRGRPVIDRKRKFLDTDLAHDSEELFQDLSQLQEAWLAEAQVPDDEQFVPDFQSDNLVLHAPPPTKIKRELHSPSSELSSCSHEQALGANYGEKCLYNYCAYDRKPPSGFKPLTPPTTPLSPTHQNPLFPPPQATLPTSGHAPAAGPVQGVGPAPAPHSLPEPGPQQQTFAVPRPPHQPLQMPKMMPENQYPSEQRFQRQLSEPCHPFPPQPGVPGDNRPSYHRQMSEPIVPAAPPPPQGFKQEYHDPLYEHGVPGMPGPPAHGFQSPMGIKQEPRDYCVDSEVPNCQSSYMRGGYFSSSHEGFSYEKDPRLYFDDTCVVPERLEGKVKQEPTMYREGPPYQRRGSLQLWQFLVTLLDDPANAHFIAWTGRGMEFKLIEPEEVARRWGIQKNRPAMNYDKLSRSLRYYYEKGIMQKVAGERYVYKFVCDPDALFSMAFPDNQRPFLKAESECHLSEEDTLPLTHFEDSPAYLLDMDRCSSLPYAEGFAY

As to TTGGCT, the binding signal was 1.15 fold enrichment (6-mer frequency, TF over GST control) in assay [1]; 1.07 fold enrichment (6-mer frequency, TF over GST control) in [2]; 1.13 fold enrichment (6-mer frequency, TF over GST control) in assay [3]; 1.12 fold enrichment (6-mer frequency, TF over GST control) in [4]; 1 fold enrichment (6-mer frequency, TF over GST control) in assay [5]; 1.17 fold enrichment (6-mer frequency, TF over GST control) in [6]. For the same sequence, the binding signal was 1.05 fold enrichment (6-mer frequency, TF over GST control) in assay [7]; 1.03 fold enrichment (6-mer frequency, TF over GST control) in assay [8]; 1.02 fold enrichment (6-mer frequency, TF over GST control) in [9]; 1.08 fold enrichment (6-mer frequency, TF over GST control) in [10]; 1.21 fold enrichment (6-mer frequency, TF over GST control) in [11]; 1.07 fold enrichment (6-mer frequency, TF over GST control) in assay [12]. In addition, the binding signal in assay [13] is 1.33 fold enrichment (6-mer frequency, TF over GST control); in assay [14], 1.02 fold enrichment (6-mer frequency, TF over GST control).
